Results on 40 compounds are retold here after PubChem BioAssay (NCI).

Where “and” joins values, the source holds several entries; their conditions need not be identical. Equal values may be shown once. This is part of a sample that, as a whole, favours compounds with a hit. Of some 83,000 tested, about 20% had one in any assay.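 Treatment: one concentration, 48 hours, 96-well format. Scoring: percent growth, with anything below 10 considered active.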 Calls of active or inactive are those of the source.

In the assay the test system is MDA-MB-468 breast. The assay can be described thus: NCI-60 one-dose screen, 48 h (100 = growth as untreated, 0 = no growth, -100 = all killed). The conditions noted are these: 10 µM unless noted.
Take `Oc1c(Br)cc(Br)c2ccc(Cn3cc(-c4ccc(C(F)(F)F)cc4)nn3)nc12`: the growth is 30.8% (inactive). As to `C#CCOc1cccc(Nc2ncnc3c(NC(=O)CCl)cccc23)c1`, the growth was -66.7% (active).

For `COc1cc(/C=N/n2cnc3oc(-c4ccccc4)cc3c2=N)cc(CN2CCOCC2)c1O`, the growth is 83.2% (inactive). Take `COc1cc(CCc2cc(NC(=O)c3ccc(N4C[C@@H](C)N[C@@H](C)C4)cc3)n[nH]2)cc(OC)c1`: the growth is 71.3% (inactive). Regarding `O=c1oc2ccc3ccccc3c2cc1-c1ccnc2[nH]c(=S)[nH]c(=O)c12`, the growth is 97.1% (inactive). `CC(C)Nc1ccc(Nc2ccc(NC(C)C)cc2)cc1`: the growth is -7.07% (active). To `Cc1ccc(S(=O)(=O)CCCl)cc1` belongs 118% (inactive); to `C=CCn1ccc(=O)nc1SC`, 115% (inactive); to `Oc1ccc(Nc2ccc3ccccc3c2)cc1`, 30.5% (inactive).

Consider `COc1ccc(C(=O)N/N=C/c2cc(C(F)(F)F)ccc2Cl)cc1`, for which the growth is 53.2% (inactive). For `COc1ccc(-c2nc(-c3cn(C)c4ncccc34)cs2)cc1`, the growth was -6.3% [100 µM] (active).

Consider `COc1ccc([C@H]2[C@@H](F)C(=O)N2c2cc(OC)c(OC)c(OC)c2)cc1F`, for which the growth was 23% (inactive). As to `S=c1[nH]nc(Cn2c3ccccc3c3ccncc32)o1`, the growth was 115% (inactive).

As to `Cc1oc2nc[nH]c(=O)c2c1C(=O)/C=C/c1ccc(Cl)cc1`, the growth is 10.6% (inactive).

`CCC(=O)Oc1ccc(/C(=C(\C)c2ccccc2)c2ccc(OCCN3CCCCC3)cc2)cc1`: the growth is 70.3% (inactive). To `COc1cc(N2C(=O)c3nccnc3C2=O)cc(OC)c1OC` belongs 115% (inactive); to `O=C(N/N=C/c1ccccc1O)c1ccccc1O`, 17% (inactive); to `C=CCN1C(=O)/C(=c2\sc3n(c2=O)NC2C(N=3)N(CC)C(=O)N2CC)c2ccccc21` (stereo not given), 44.6% (inactive).

For the compound `O=[N+]([O-])c1cccc(-c2nc3sccn3c2-c2ccnc(NCCCNS(=O)(=O)c3ccc(Br)cc3)n2)c1`, the growth is 29.2% (inactive). As for `O=[N+]([O-])c1ccc(O)c2ncccc12`, the growth is 30.6% (inactive) and 1.77% (active). With `COc1cccc2c(=O)c3c(sc12)c(NCCCNCCO)nc1ccccc13` the figure was 71.3% (inactive); with `Cc1nc2c(c(N3CCCc4ccccc43)n1)CCC2`, 8.12% (active). For the compound `Cc1ccccc1COc1ccc(-c2onc(C)c2-c2ccc(Cl)cc2)cc1`, the growth is 36.1% (inactive). In the case of `Cc1ccc(C2CC(c3cccc(Nc4ccncc4)c3)=Nc3c(N)nc(N)nc3N2)cc1` (stereo not given), the growth was 60.2% (inactive). As to `C[C@H]1c2[nH]c3ccccc3c2C[C@H]2C(=O)N(CCCCCCC(=O)NO)CC(=O)N21`, the growth is 60.3% (inactive). Take `NC(=O)c1cccc(-c2cc(C(N)=O)ccc2Cl)c1`: the growth was 53.4% (inactive). With `C[C@H](C(=O)N(CCc1ccc(Cl)c(Cl)c1)Cc1cncs1)[C@@H]1CC[C@H](C[C@H](C)n2cc(CN3CCC(c4ccc(Cl)cc4)CC3)nn2)O1`, the growth was 90.3% (inactive).

For `CC(C)(C)CC(C)(C)c1ccc(OCCOCC[N+](C)(C)CC(=O)[O-])cc1`, the growth was 108% (inactive). Take `CCCCCCCCCCCCCCCC(=O)OC1[C@@H](OC(=O)CCCCCCCCCCCCCCC)[C@@H](C(=O)N[C@@H](CCCCN)C(=O)OC)O[C@H]1n1cnc2c(=O)[nH]c(NC(=O)C(C)C)nc21` (stereo not given in full): the growth was 83.1% (inactive). To `Cc1ccc(-c2csc(N(C(=O)N3CCN(c4cc5c(cc4F)c(=O)c(C(=O)O)cn5C4CC4)CC3)c3ccccc3)n2)cc1` belongs -6.73% (active); to `O=c1[nH]c2ccccc2cc1CSc1ccccc1Nc1nccc(-c2ccc(Cl)cc2)n1`, 99.3% (inactive); to `COC(=O)CCCCC1=CCC2C(=O)C=C(O)C2C1` (stereo not given), 100% (inactive). In the case of `O=C(N/N=c1/ccoc2cccnc12)N1CCN(c2ncccn2)CC1`, the growth was 2.98% (active). Take `COC(CC(F)F)c1cn(S(=O)(=O)c2ccc(C)cc2)c2ccccc12` (stereo not given): the growth is 8.95% (active). For `O=C(/C=C\c1ccc(OCCCCCC[P+](c2ccccc2)(c2ccccc2)c2ccccc2)cc1)c1ccc2c(c1)OCCO2`, the growth is -38.6% (active). With `Nc1ncnc2c1c(-c1ccc(Oc3ccccc3)cc1)nn2C[C@H]1SSC[C@@H]1O` the figure was -26.7% (active); with `Cc1ccc(Nc2nc(NCCO)c3ccccc3n2)cc1C`, 32.9% (inactive); with `O=C1/C=C/[C@@H](O)[C@@H]2C[C@@H](O)C[C@H]2/C=C/CCC[C@@H](O)CCO1`, -17% (active). In the case of `COc1cc(CNCCN2C(=O)c3ccc4c5c(ccc(c35)C2=O)C(=O)N(CCNCc2cc(OC)c(OC)c(OC)c2)C4=O)cc(OC)c1OC`, the growth is -91.6% (active).

`COc1ccc(-c2csc(NC(=O)Nc3nc(-c4ccc(OC)cc4)cs3)n2)cc1`: the growth is 47.3% (inactive).
